Structures are written as SMILES. Where “and” joins values, the source holds several entries; their conditions need not be identical. Equal entries are not always repeated. Inconclusive results are not listed. The source holds several records for some structures; these can differ, active in one and inactive in another. A number with no mark means an inactive call. Calls of active or inactive are those of the source. The call rests on the fitted dose curve; in most records, active means well fitted inhibition curve with a large enough effect; inconclusive means small, poorly fitted or top-dose-only effect; inactive means flat fitted curve, though single readings scatter.

In test [1] the test system is HB3. The test is described as follows: qHTS profiling for inhibitors of Plasmodium falciparum proliferation (AID 504749). To be noted: P. falciparum in erythrocytes, SYBR Green DNA, 72 h; series mostly up to 28.7 µM. The procedure, abridged: (§1)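 In a 72 h erythrocytic culture (37 C, humidified, 5% CO2) at 2.5% hematocrit and 0.3% starting parasitemia, compounds were tested; SYBR Green I in detergent lysis buffer stained parasite DNA overnight.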
On the technique in general: Quantitative high-throughput screening tests each substance at several concentrations.

Test [2] concerns ICS. Described as above. To be noted: P. falciparum in erythrocytes, SYBR Green DNA, 72 h; series mostly up to 28.7 µM. The procedure, abridged:
as §1

The subject of test [3] is JCK. The description is as above. To be noted: P. falciparum in erythrocytes, SYBR Green DNA, 72 h; series mostly up to 28.7 µM. The procedure, abridged: as §1
Test [4] relates to N140. The test is described as above. To be noted: P. falciparum in erythrocytes, SYBR Green DNA, 72 h; series mostly up to 28.7 µM. The procedure, abridged: as §1
Test [5] deals with P93_24. Described as above. To be noted: P. falciparum in erythrocytes, SYBR Green DNA, 72 h; series mostly up to 28.7 µM. The gist of the method:
as §1

Test [6] deals with P94_40. Described as above. To be noted: P. falciparum in erythrocytes, SYBR Green DNA, 72 h; series mostly up to 28.7 µM. The gist of the method: as §1
For test [7], the system named is PAD. Described as above. To be noted: P. falciparum in erythrocytes, SYBR Green DNA, 72 h; series mostly up to 28.7 µM. The procedure, abridged:
as §1

For test [8], the system named is PC15. Described as above. To be noted: P. falciparum in erythrocytes, SYBR Green DNA, 72 h; series mostly up to 28.7 µM. The gist of the method: as §1
Test [9] has as its system PC49. Described as above. To be noted: P. falciparum in erythrocytes, SYBR Green DNA, 72 h; series mostly up to 28.7 µM. The gist of the method:
as §1

Test [10] deals with SC27B. Described as above. To be noted: P. falciparum in erythrocytes, SYBR Green DNA, 72 h; series mostly up to 28.7 µM. The procedure, abridged:
as §1

Test [11] has as its system TAB109. The description is as above. To be noted: P. falciparum in erythrocytes, SYBR Green DNA, 72 h; series mostly up to 28.7 µM. The gist of the method: as §1
Test [12] concerns TAB113. Described as above. To be noted: P. falciparum in erythrocytes, SYBR Green DNA, 72 h; series mostly up to 28.7 µM. The gist of the method: as §1
Test [13] has as its system TAB165. The test is described as above. To be noted: P. falciparum in erythrocytes, SYBR Green DNA, 72 h; series mostly up to 28.7 µM. The gist of the method:
as §1

Test [14] concerns W2. The description is as above. To be noted: P. falciparum in erythrocytes, SYBR Green DNA, 72 h; series mostly up to 28.7 µM. The gist of the method: as §1
Test [15] relates to CRL-7250. The test is described as follows: Cytotoxic Profiling of Annotated Libraries Using Quantitative High-Throughput Screening (AID 1296008). On max response: on the % scale 0 is the no-effect control and ±100 the full control effect. To be noted: Five cell lines viability, CellTiter-Glo ATP luminescence, 48-72 h; max response: stronger effect = lower value. The gist of the method:
(§2)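 Cytotoxicity was measured as CellTiter-Glo ATP luminescence, read after 10 min at room temperature. Compound treatment of the cells lasted 48 or 72 hr at 37 degrees Celsius in a qHTS format.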

The test system of test [16] is HaCat. Described as above. To be noted: Five cell lines viability, CellTiter-Glo ATP luminescence, 48-72 h; max response: stronger effect = lower value. The gist of the method: as §2
Test [17] deals with KB-3-1. The test is described as above. To be noted: Five cell lines viability, CellTiter-Glo ATP luminescence, 48-72 h; max response: stronger effect = lower value. The gist of the method:
as §2
In general terms: Cellular ATP, detected with luciferase, serves as a proxy for viable cell number.

Test [18] concerns NIH3T3. The description is as above. To be noted: Five cell lines viability, CellTiter-Glo ATP luminescence, 48-72 h; max response: stronger effect = lower value. The gist of the method:
as §2

Test [19] concerns PC26. Briefly: qHTS profiling for inhibitors of Plasmodium falciparum proliferation (AID 504749). To be noted: P. falciparum in erythrocytes, SYBR Green DNA, 72 h; series mostly up to 28.7 µM. The gist of the method:
as §1

Test [20] deals with HEK293. Briefly: Cytotoxic Profiling of Annotated Libraries Using Quantitative High-Throughput Screening (AID 1296008). On max response: on the % scale 0 is the no-effect control and ±100 the full control effect. To be noted: Five cell lines viability, CellTiter-Glo ATP luminescence, 48-72 h; max response: stronger effect = lower value. The gist of the method:
as §2
Further: nearly all actives have a fitted effect of over 60% in size.
Potency means the concentration at half of the fitted maximal effect.

As for `CC(C)NCC(O)c1ccc(O)c(O)c1` (stereo not drawn), the Potency result in test [1], in [2], in [3], in [4], in test [5] and in test [6] was “inactive” in each case. Further, the Potency entry in test [7], in test [8], in test [9], in test [10], in test [11] and in test [12] was “inactive” throughout. Moreover, the Potency entry in test [13] and in [14] was “inactive” throughout. Besides, the max response in [15] is 0.851%; in test [16] it was 3.14% and -18%; in [17] it was 0.229%; in test [18] it was -0.342% and -6.04%.

Turning to `COc1cc2nc(N3CCN(C(=O)c4ccco4)CC3)nc(N)c2cc1OC`, the figures for the max response in [16] and in test [18] were -3.1% and -23.2%, respectively.

For `Cn1c(=O)c2[nH]cnc2n(C)c1=O`, the Potency result in [1], in [2], in test [3], in test [4], in [5] and in test [6] was “inactive” in each case. The Potency entry in test [8], in test [19], in [9], in test [10], in test [11] and in test [12] was “inactive” in each case. For the same molecule, the Potency entry in [13] and in test [14] was “inactive” throughout.

For `Cc1cn([C@H]2C[C@H](N=[N+]=[N-])[C@@H](CO)O2)c(=O)[nH]c1=O`, the Potency result in [1], in test [2], in test [3], in [4], in [5] and in test [6] was “inactive” in each case. The Potency entry in test [7], in test [8], in test [19], in test [9], in [10] and in test [11] was “inactive” each time. For the same molecule, the Potency result in [12], in test [13] and in test [14] was “inactive” each time.

For `CN1CCN2c3ccccc3Cc3ccccc3C2C1` (stereo not drawn), the Potency result in test [1], in [2], in test [3], in test [4], in test [5] and in test [6] was “inactive” in each case. Besides, the Potency result in test [7], in test [8], in test [19], in test [9], in test [10] and in test [11] was “inactive” each time. The Potency result in test [12] and in test [13] was “inactive” each time.

`O=C(c1ccc(OCCN2CCCCC2)cc1)c1c(-c2ccc(O)cc2)sc2cc(O)ccc12`: the Potency in test [1] was 7.08 µM (active); in test [2], 2 µM (active); in test [4] it was 11.2 µM (active); in test [5] it was 8.91 µM (active); in [6], 7.94 µM (active); in test [10], 8.91 µM (active). Also, the Potency was 7.94 µM (active) in test [11]; 5.01 µM (active) in [12]; 2.82 µM (active) in test [13]; 3.01 µM (active) in test [14]; 16.8 µM (active) in test [16]; 18.8 µM (active) in test [18]. The result in test [15] and in test [16] was inactive. Further, the max response was -14.1% and -7.5% in test [17]; -12.5% in test [18].

As for `CCOC(=O)c1ncn2c1CN(C)C(=O)c1cc(F)ccc1-2`, the Potency result in [1], in test [2], in [3], in test [4], in [5] and in test [6] was “inactive” each time. Besides, the Potency result in test [7], in test [8], in [19], in [9], in test [10] and in test [11] was “inactive” throughout. Moreover, the Potency entry in [12], in [13] and in test [14] was “inactive” in each case.

With `O=C1c2c(O)ccc(O)c2C(=O)c2c(NCCNCCO)ccc(NCCNCCO)c21`, the Potency in test [1] is 3.16 µM (active); in [2], 1.58 µM (active); in [4], 2.24 µM (active); in test [5] it was 1.78 µM (active); in test [6] it was 1.58 µM (active); in test [7], 2 µM (active). Moreover, the Potency in test [19] is 6.42 µM (active); in test [10] it was 3.16 µM (active); in test [11] it was 2.24 µM (active); in [12], 3.55 µM (active); in test [13], 2 µM (active); in test [14] it was 1.81 µM (active). In addition, the Potency in test [15] was 4.18 µM (active) and 1.68 µM (active); in [20], 37.2 nM (active) and 15 nM (active); in [16], 0.264 µM (active); in test [17], 0.296 µM (active); in [18], 59 nM (active) and 21.1 nM (active). In test [9], the Potency result was “inactive”.

On to `COc1ccccc1OCCNCC(O)COc1cccc2[nH]c3ccccc3c12` (stereo not drawn), for which the Potency entry in [1] is “inactive”. Besides, the Potency is 7.08 µM (active) in test [2]; 12.6 µM (active) in test [4]; 10 µM (active) in [6]; 12.6 µM (active) in test [10]; 10 µM (active) in [11]; 10 µM (active) in test [12]. The Potency in test [14] was 4.78 µM (active). The max response is 3.53% and -0.382% in test [15]; -11.1% in test [16]; 1.19% and -0.545% in test [17]; -1.47% and -25.5% in [18]. In [16], the result was inactive.

For `COc1ccccc1N1CCN(CC(O)COc2cccc3ccccc23)CC1` (stereo not drawn), the Potency entry in [1], in [3], in test [4], in [5], in [6] and in test [7] was “inactive” throughout. For the same molecule, the Potency result in test [8], in test [19], in test [9], in test [10] and in test [11] was “inactive” in each case. Besides, the max response in [15] is 4.67%; in [16], 3.01%; in [17] it was 9.55%; in test [18], 0.0963%.

Take `CCCCc1oc2ccccc2c1C(=O)c1cc(I)c(OCCN(CC)CC)c(I)c1`: the Potency was 11.2 µM (active) in [1]; 3.55 µM (active) in [2]; 5.01 µM (active) in test [4]; 3.55 µM (active) in [5]; 3.55 µM (active) in [6]; 6.31 µM (active) in [7]. Also, the Potency in [8] was 11.2 µM (active); in test [19] it was 9.53 µM (active); in test [10], 10 µM (active); in test [11], 7.08 µM (active); in test [12], 12.6 µM (active); in test [13], 3.16 µM (active). Also, the Potency in [14] was 4.26 µM (active); in test [20], 23.5 µM (active). Moreover, the max response in test [15] was -7.04% and -18.2%; in test [17], -16.7% and -5.99% and -5.01%; in test [18] it was -21.3% and -20.5%. Besides, in [16], the result was inactive.
